Measured values: PubChem BioAssay AID1421 (Emory University Molecular Libraries Screening Center, 2008)
In all, about 1,300 compounds went through this assay and about 140 (11%) were called active. These entries were drawn from the full list. Entries with a potency or affinity are not part of this list. A number with no mark means an inactive call. The rule behind the calls is not given here.

Molecular target: Prostaglandin E2 receptor EP2 subtype (Homo sapiens) (UniProt P43116)
Assay: EP2 receptor modulators, dose response, cell-based, human EP2, PGE2 EC50 shift (AID 1421)
Details: EP2-expressing cells, PGE2 EC50 shift by compound; at 20 µM

Chain of Prostaglandin E2 receptor EP2 subtype (Homo sapiens) (P43116 whole entry, looked up): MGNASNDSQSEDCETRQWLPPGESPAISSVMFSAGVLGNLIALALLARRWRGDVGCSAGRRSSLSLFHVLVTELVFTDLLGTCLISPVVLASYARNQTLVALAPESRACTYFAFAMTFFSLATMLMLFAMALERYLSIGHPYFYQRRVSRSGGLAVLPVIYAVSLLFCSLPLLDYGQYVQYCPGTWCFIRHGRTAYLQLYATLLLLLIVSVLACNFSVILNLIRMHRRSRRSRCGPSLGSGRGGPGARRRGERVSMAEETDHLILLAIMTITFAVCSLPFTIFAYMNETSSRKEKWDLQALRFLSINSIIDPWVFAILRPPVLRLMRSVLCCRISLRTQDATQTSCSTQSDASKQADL

| Compound | PGE2 EC50 with compound [nM] |
| --- | --- |
| c1ccc(C2Nc3ccccc3Oc3ccccc32)cc1 (stereo unspecified) | 0.21 |
| O=C(NCCC1=CCCCC1)c1cccc2c1C(=O)N(C1CCCCC1)C2 | 1.89 |
| Cc1ccc(S(=O)(=O)N2c3ccccc3OCC2C(C)(C)C)cc1 (stereo unspecified) | 0.14 |
| Cc1ccc2c(c1)N(S(=O)(=O)c1ccc(F)cc1)C(C(C)(C)C)CO2 (stereo unspecified) | 0.45 |
| CCC(=O)N(CC)c1nc(-c2cc(OC)ccc2OC)cs1 | 0.24 |
| CCCOP(=O)(OCCC)c1nc(-c2ccccc2)oc1NCc1ccccc1 | 0.15 |
| CCOc1ccc(OCC)c(NC(=O)CN2CCN(c3cccc(C)c3)CC2)c1 | 0.86 |
| O=C(O)c1cc(C(=O)O)cc(N2C(=O)c3ccccc3C2=O)c1 | 0.39 |
| O=C1CCCc2ccccc2N1Cc1c(Cl)cccc1Cl | 0.64 |
| O=c1c2ccccc2c(-c2ccccc2)nn1Cc1c(Cl)cccc1Cl | 0.41 |
| CN(Cc1cccs1)c1nc(-c2cccnc2)nc2ccccc12 | 0.64 |
| CC(C)CCn1c(O)c(N=NC(=O)c2ccco2)c2ccccc21 | 0.33 |
| O=c1c2ccccc2c2ccccc2c(=O)n1Cc1ccco1 | 0.45 |
| CCCCn1c(C)cc(C)c(S(=O)(=O)c2ccccc2C)c1=O | 0.31 |
| CC(C)CCn1c(Oc2ccc(Cl)cc2)nc2c1c(=O)n(C)c(=O)n2C | 0.31 |
| CCCN(CCC)C(C)C(=O)NCC1(c2ccccc2)CCCC1 (stereo unspecified) | 0.23 |
| CCSc1nc2ccccc2n1Cc1ccccc1F | 0.31 |
| CC1CCN(C(C)C(=O)Nc2ccccc2-c2ccccc2)CC1 (stereo unspecified) | 0.26 |
| Cc1ccc(S(=O)(=O)NCC(=O)OCN2C(=O)c3ccccc3C2=O)cc1 | 2.7 |
| Cc1ccc(S(=O)(=O)c2ccc(Oc3cccc(C)c3)cc2)cc1 | 0.66 |
| COc1ccc(OCC(=O)NC(=S)Nc2ccc3c4c(cccc24)CC3)cc1 | 11.2 |
| COc1ccc(C2=Nn3c(nnc3-c3ccccc3)SC2)cc1OC | 0.88 |
| COc1ccc(-c2cc(C(F)(F)F)n3nc(C(=O)N(C)Cc4ccccc4)cc3n2)cc1OC | 0.42 |
| Cc1cnn(-c2nc(-c3ccccc3)cc(-c3ccccc3)n2)c1 | 0.56 |

| Compound | PGE2 EC50 with compound [nM] |
| --- | --- |
| c1ccc(Nc2nc(N3CCNCC3)nc(N3CCOCC3)n2)cc1 | 0.98 |
| COc1ccc(-c2cc(C(F)(F)F)nc(NC3CCCC3)n2)cc1OC | 0.54 |
| CN(C)c1nc(N2CCOCC2)nc(N(c2ccccc2)c2ccccc2)n1 | 0.59 |
| CC(=O)c1sc2nc(-c3ccc(C)cc3)c3c(c2c1N)CCCC3 | 0.52 |
| O=C(/C(=C/O)N=Nc1ccccc1)c1cccs1 | 2.24 |
| COCCOC(=O)c1c(C)oc2ccc(OCc3ccccc3)cc12 | 0.53 |
| c1ccc(Oc2nc3ccccc3n3cccc23)cc1 | 0.38 |
| Cc1cc(C)c2c(n1)sc1c(=O)n(Cc3ccccc3Cl)nnc12 | 0.29 |
| O=C1c2ccccc2OC2(C=Cc3ccccc3O2)N1Cc1ccccc1 (stereo unspecified) | 0.27 |
| Clc1ccc(-c2nn3c(-c4ccccc4)nnc3s2)cc1 | 1.36 |
| CCCCOC(=O)Sc1nc2ccccc2o1 | 2.08 |
| COc1ccc(-c2cc(C(F)(F)F)nc(NCc3ccco3)n2)cc1OC | 0.48 |
| COc1ccc(C(=O)NCCCN2CCOCC2)cc1OC | 0.55 |
| CC(=O)Oc1c2c(c3c(c1CC=C(C)C)O[C@]14C(=C[C@@H]5CC1C(C)(C)OC4(C/C=C(\C)C(=O)O)C5=O)C3=O)OC(C)(CCC=C(C)C)C=C2 (stereo partly specified) | 7.31 |
| O=c1cc(N2CCCCC2)c(-c2ccccc2)nn1Cc1c(Cl)cccc1Cl | 1.07 |
| O=c1cc2c(nn1Cc1c(Cl)cccc1Cl)-c1ccccc1CC2 | 0.74 |
| Cc1ccc(Oc2nc(-c3ccccc3)ncc2S(C)(=O)=O)cc1 | 0.58 |
| O=C(O)c1ccc(CNCc2cccc(Cl)c2Cl)cc1 | 1.05 |
| CCOC(=O)C1=CN(CC2CCCO2)C=C(C(=O)OCC)C1c1ccccc1C(F)(F)F (stereo unspecified) | 0.31 |
| C=CCC1(C)C(=O)N(c2ccccc2)c2ccccc21 (stereo unspecified) | 0.38 |
| Brc1cccc(-c2nnc(SCc3ccon3)n2-c2ccccc2)c1 | 0.48 |
| COc1ccc(Oc2cc(C(F)(F)F)nc(N(C)C)n2)cc1 | 0.6 |
| Cc1cc(C)n(-c2nc(C)nc3c2cnn3-c2ccccc2)n1 | 0.41 |
| COC(=O)c1ccc(-c2ccco2)n1Cc1cccc(C)c1 | 0.17 |

| Compound | PGE2 EC50 with compound [nM] |
| --- | --- |
| Cc1nn(Cc2c(Cl)cccc2Cl)c(C)c1C(=O)NCc1ccc(C)n1C | 0.76 |
| O=C(CSc1nc2cc(Cl)ccc2s1)N1CCCc2ccccc21 | 0.24 |
| C/C(=N\N=C(c1ccccc1)c1ccccc1)c1ccco1 | 0.47 |
| CCOC(=O)c1ccccc1NC1c2ccccc2C(=O)N1c1cc(C)ccn1 (stereo unspecified) | 0.34 |
| CCOc1ccccc1Cn1c(=O)oc2ccc(C)cc21 | 0.36 |
| CCOc1ccccc1NC(=O)c1c(Br)cnn1C | 0.79 |
| O=C(CSc1ncnc2c1oc1ccccc12)Nc1cccc(F)c1 | 2.94 |
| COc1cccc(/C=N/c2oc(-c3ccccc3)cc2C#N)c1O | 8.67 |
| COc1ccc(Nc2nc(-c3cc4cccc(OC)c4oc3=O)cs2)cc1 | 0.92 |
| O=C(CSc1nnc(COc2ccccc2)n1-c1ccccc1)c1ccccc1 | 0.74 |
| Cc1cc(C)cc(OC2CCCCC2NS(=O)(=O)c2ccccc2)c1 (stereo unspecified) | 0.48 |
| C=CCOc1ccccc1CNc1ccccc1C | 0.32 |
| COc1ccccc1C(=O)NC(=S)Nc1cc(C(=O)O)ccc1C | 0.34 |
| Cc1cc(SCC(=O)NCCC2=CCCCC2)nc2ccccc12 | 0.21 |
| CCCc1cc(=O)n2[nH]c(NCc3cccs3)nc2n1 | 0.94 |
| N#CN=C1SCCS1 | 0.67 |
| C=CCSc1ncnc2sc(C)c(C)c12 | 0.85 |
| CSc1ncnc2sc(C)c(C)c12 | 0.56 |
| CC(C)c1ccc2c(c1)CCC1C(C)(C(N)=O)CCCC21C (stereo unspecified) | 0.38 |
| Cn1c(/C=C/N(Cc2ccccc2)c2ccccc2)c([N+](=O)[O-])c(=O)n(C)c1=O | 0.45 |
| CCN(CC)CCN1C(=O)c2cccc3cc(N)cc(c23)C1=O | 0.76 |
| Brc1ccccc1Cn1c(-c2cscn2)nc2ccccc21 | 0.39 |
| FC(F)(F)c1nnc(-c2ccccc2)nc1Sc1ccccc1 | 0.72 |
| c1ccc(-c2n[nH]nc2-c2ccccc2)cc1 | 0.21 |

| Compound | PGE2 EC50 with compound [nM] |
| --- | --- |
| CCN1C(=O)/C(=C2/C=CC=CN2C)SC1=S | 0.94 |
| Nc1ccccc1CCCC(=O)O | 0.94 |
| COc1cc2ccccc2cc1C(=O)NC(=S)Nc1cccc(C(=O)O)c1 | 6.94 |
| O=C(Nc1ccccc1Oc1ccccc1)c1ccccc1F | 0.17 |
| Cc1sc(NC(=O)CN2CCOCC2)c(C(=O)c2ccccc2)c1C | 0.63 |
| CC1CCCCN1C(=O)/C(=C\c1ccccc1)c1ccccc1 (stereo unspecified) | 0.44 |
| CCc1ccccc1NC(=S)N(Cc1ccco1)C(C)c1cccs1 (stereo unspecified) | 0.38 |
| CCOC(=O)C1=C(N)OC(C)=C(C#N)C1c1ccco1 (stereo unspecified) | 0.56 |
| S=c1[nH]nc(C2CCCCC2)n1Cc1ccccc1 | 0.39 |
| C=CCc1cc(C=O)cc(OC)c1OCc1ccc(Cl)cc1 | 0.92 |
| CNC(=O)NC(=O)CSc1nc(-c2cccs2)c(C#N)c(=O)[nH]1 | 15.8 |
| CC(Cc1ccccc1)NC(=O)C1(c2ccccc2)CCOCC1 (stereo unspecified) | 1.12 |
| CCOC(=O)c1cnc2c(c(C)nn2C)c1Oc1ccc(Cl)cc1 | 0.52 |
| C=CCn1c(=O)c(C(=O)NCCc2ccccc2)c(O)c2ccccc21 | 0.5 |
| CC(C)Cc1nc(SCc2cccnc2)c2c(=O)n(C)c(=O)n(C)c2n1 | 0.37 |
| Cc1ccc2nc(SCC(=O)NCc3ccco3)c(C)cc2c1 | 0.5 |
| COc1cc(OC)c2c(OC)c(-c3ccc4c(c3)OCO4)c(=O)oc2c1 | 0.39 |
| CCC1C/C(=C/c2ccco2)C(=O)/C(=C/c2ccco2)C1 (stereo unspecified) | 0.69 |
| Cc1cc(C)c(S(=O)(=O)c2ccccc2)c(OC(=O)c2c(Cl)cc(Cl)cc2Cl)n1 | 0.38 |
| c1ccc(CCc2cccnc2)nc1 | 0.8 |
| Cc1noc(C)c1CSc1ncnc2sc3c(c12)CCCCC3 | 0.42 |
| Cc1noc(C)c1CSc1ncnc2sc3c(c12)CCC(C)C3 (stereo unspecified) | 0.4 |
| CC(=O)O[C@H]1C[C@@H](OC(C)=O)C(C)(C)C2C[C@@H](OC(C)=O)[C@]3(C)C([C@H](OC(C)=O)C[C@@]4(C)[C@H](c5ccoc5)OC(=O)[C@H]5O[C@]543)[C@]21C (stereo partly specified) | 0.32 |
| Cc1ccc(C)n1-n1cnc2scc(-c3cccs3)c2c1=O | 0.29 |
